Records with an inconclusive call do not appear. Unmarked numbers belong to inactive results. The source made the active and inactive calls. Calls come from the whole dose curve; as a rule, active = well fitted inhibition curve with a large enough effect in the signal ratio in the repeat runs (not every such curve was filed as active); inconclusive = weak or mixed curves, or effect the other way; inactive = no such curve, though single readings can be large or run the other way; the % refers to the signal ratio.
molecular target: Peroxisome proliferator-activated receptor delta (Homo sapiens) (UniProt Q03181); assay: qHTS assay to identify small molecule antagonists of the peroxisome proliferator-activated receptor delta (PPARd) signaling pathway (AID 743215); conditions: HEK293H PPARd-UAS-bla, beta-lactamase FRET ratio, antagonist, 17 h; series mostly up to 62 µM; ratio activity, negative = inhibition: at the top concentration;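 note: cells stimulated with agonist L165041 at 300 nM final during compound exposure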
Sequence (Q03181 whole entry, looked up): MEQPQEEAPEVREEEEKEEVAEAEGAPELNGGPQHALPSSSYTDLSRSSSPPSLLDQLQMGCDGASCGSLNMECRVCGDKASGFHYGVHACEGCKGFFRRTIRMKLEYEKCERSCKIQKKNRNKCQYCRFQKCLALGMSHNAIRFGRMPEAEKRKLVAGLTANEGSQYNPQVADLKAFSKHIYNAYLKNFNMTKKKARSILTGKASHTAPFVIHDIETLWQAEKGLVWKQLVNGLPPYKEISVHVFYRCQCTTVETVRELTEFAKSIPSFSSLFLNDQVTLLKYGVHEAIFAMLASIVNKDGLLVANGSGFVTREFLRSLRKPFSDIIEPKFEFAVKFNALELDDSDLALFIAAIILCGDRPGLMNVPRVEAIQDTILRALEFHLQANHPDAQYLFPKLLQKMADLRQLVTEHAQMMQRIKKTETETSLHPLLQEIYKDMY
Excerpt: U.S. Tox21 Program National Center for Advancing Translational Sciences [NCATS] NIH Chemical Genomics Center [NCGC] U.S. Environmental Protection Agency [EPA] National Institutes of Environmental Health Sciences [NIEHS] National Toxicology Program [NTP] U.S. Food and Drug Administration [FDA] Tox21 Assay Overview: The peroxisome proliferator-activated receptors (PPARs) are lipid-activated transcription factors of the nuclear receptor superfamily with three distinct subtypes namely PPAR alpha, PPAR delta (PPARd) and PPAR gamma. All these subtypes heterodimerizes with Retinoid X receptor (RXR) and have different physiological functions. […] To identify the compounds that inhibit PPAR-delta signaling, GeneBLAzer PPAR delta UAS-bla HEK293H cell line (Invitrogen, Carlsbad, CA, USA) containing a beta-lactamase reporter gene under the control of an Upstream Activator Sequence (UAS) was used to screen the Tox21 compound library.
Tox21 Assay Protocol Summary: PPARd-bla cells were dispensed at 3000 cells/5uL/well in 1536-well black wall/clear bottom plates using a Multidrop Combi (Thermo Fisher Scientific, Waltham, MA) dispenser. After the assay plates were incubated at 37 C and 5% CO2 for 5 h, 23 nL of compounds dissolved in DMSO, positive controls or DMSO only was transferred to the assay plate by a Pintool station (Kalypsys, San Diego, CA), followed by addition of 1ul L165041 (300 nM, final concentration in the wells). The assay plates were incubated at 37 C for 17 h, and then 1 uL of LiveBLAzerTM B/G FRET substrate was added using a Bioraptr Flying Reagent Dispenser (FRD) workstation (Beckman Coulter, Indianapolis, IN, USA). The assay plates were incubated at room temperature for 2 h and fluorescence intensity was measured by an Envision plate reader (PerkinElmer, Shelton, CT).
% is set by controls: 0 for no effect and ±100 for the full control effect.

Row | Structure (SMILES) | ratio activity, negative = inhibition | Potency
1 | CCCCCOC(=O)CCCCC | -2.88% | –
2 | CCOC(=O)CCC(C)=O | -1.04% | –
3 | OC1CCCCC1c1ccccc1 (stereo not given) | -7.81% | –
4 | OCCCC1CCCCC1 | 11.4% | –
5 | CCCCCCOC(=O)CCCCC(=O)OCCCCCC | -2.89% | –
6 | Cn1c(N)c(N=O)c(=O)n(C)c1=O | -11.6% [at 80.4 µM] | –
7 | CCC(C)S (stereo not given) | 5.9% [at 2.83 µM] | –
8 | Cn1cc(S(C)=O)c(=O)c2ccc(F)cc21 (stereo not given) | 0.335% | –
9 | COc1cc(C(=O)N2CCCCCCC2)cc(OC)c1OC | 10.9% | –
10 | N=C(N)c1ccc(OCCCOc2ccc(C(=N)N)cc2)cc1 | -13% | –
11 | CCOC(=O)c1ccc(C)cc1 | -0.544% | –
12 | Nc1nc2c(ncn2COC(CO)CO)c(=O)[nH]1 | -2.6% | –
13 | CCCCCCCCS(=O)(=O)Cl | 1.69% [at 80.4 µM] | –
14 | CN(C(=O)c1c(O)c2ccccc2n(C)c1=O)c1ccccc1 | 0.138% | –
15 | O=C1CC2CC1C1CCCC21 (stereo not given) | 13.2% | –
16 | O=c1cc(CO)occ1O | -3.68% | –
17 | CC/C=C\CC/C=C/C(OCC)OCC | -8.28% | –
18 | CCCCC(CC)COC(=O)c1ccccc1O (stereo not given) | -10.6% | –
19 | CC(C[N+](C)(C)C)OC(N)=O (stereo not given) | 0% | –
20 | O=[N+]([O-])c1ccc(F)cc1F | 2.3% [at 80.4 µM] | –

Row | Structure (SMILES) | ratio activity, negative = inhibition | Potency
21 | C[C@H]1C[C@@H](O)CC(C)(C)C1 | 15.5% | –
22 | O=C(CCCN1CCC(O)(c2cccc(C(F)(F)F)c2)CC1)c1ccc(F)cc1 | -17.3% | –
23 | CO[Si](CCCOCC1CO1)(OC)OC (stereo not given) | – | inactive
24 | CCCC(=O)O[C@]1(C(=O)CO)CC[C@H]2[C@@H]3CCC4=CC(=O)CC[C@]4(C)[C@H]3[C@@H](O)C[C@@]21C | 8.88% | –
25 | NC(=O)c1cn(Cc2c(F)cccc2F)nn1 | 10.5% | –
26 | COC(=O)C1=C(C)NC(C)=C(C(=O)OC)C1c1ccccc1[N+](=O)[O-] | 3.71% | –
27 | CN1CCC(=C2c3ccccc3CC(=O)c3sccc32)CC1 | -0.286% | –
28 | CC(NC(CCc1ccccc1)C(=O)O)C(=O)N1C(=O)N(C)CC1C(=O)O (stereo not given) | -6.41% | –
29 | O=C(O)c1ccccc1OP(=O)(O)O | -3.39% | –
30 | CC(=O)N(CC(O)CO)c1c(I)c(C(=O)NCCO)c(I)c(C(=O)NCC(O)CO)c1I (stereo not given) | -1.01% | –
31 | CO/N=C(/C(=O)N[C@@H]1C(=O)N2C(C(=O)OCOC(=O)C(C)(C)C)=C(C)CS[C@H]12)c1csc(N)n1 | 0.762% | –
32 | C=CCOCC(CC)(CO)COCC=C | -7.2% | –
33 | CCN(CC)CCNC(=O)c1cc(S(C)(=O)=O)ccc1OC | 2.19% | –
34 | CCCN1CCCC[C@H]1C(=O)Nc1c(C)cccc1C | -15.1% | –
35 | CCn1nc(C(=O)O)c(=O)c2cc3c(cc21)OCO3 | -0.434% | –
36 | CC[N+](C)(C)c1cccc(O)c1 | -7.92% | –
37 | COC(=O)CCSCCC(=O)OC | -8.79% | –
38 | O=c1cc(-c2ccccc2)oc2ccccc12 | -6.78% | –
39 | ClC(Cl)(Br)Br | 1.22% | –
40 | CC(=O)OCC(CCn1cnc2cnc(N)nc21)COC(C)=O | 11.2% | –

From PubChem BioAssay (Tox21)
